PubChem BioAssay
Active and inactive are the calls of the source.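 Rule for the calls, unless noted: active = fluorescence slope after compound addition differing from the mean of all screened samples at 99.7% confidence, in either direction; inactive = the rest.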

What was measured:
[1] = inhibitors of TNFa-induced NFkB p65 translocation, primary screen, imaging, HUVEC, MLSMR starter and 10KST1 sets (AID 438;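 active = inhibition above 20% together with a positive visual image hit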;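 note: compound added about 3h40 before a 20 min TNFalpha stimulation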;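 for inhibition: signal is the nuclear over cytoplasmic p65 intensity ratio per well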); details: HUVEC TNFa-induced p65 nuclear translocation; cell count: measured here: nuclei count (cytotoxicity indicator), at 2.08 µM; inhibition: at 2 µM, stronger effect = higher value, 0% TNFa-plus-vehicle, 100% no-TNFa wells
[2] = reduction of polyQ htt aggregates in cells – imaging, exon1htt(103Q)mCFP cells, high-content imaging, primary screen (AID 483;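 active = visual image review flags a hit and inhibition of aggregation exceeds 20%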;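 note: compound exposure lasted 3 days before fixation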;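 for nuclei count: percent of the per-plate median nuclei count of sample wells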); details: exon1htt(103Q)mCFP cell line, aggregate imaging, at 2 µM; inhibition of aggregation: stronger effect = higher value; nuclei count: measured here: cell count, toxicity
[3] = endothelial E-selectin expression blockers – imaging, HUVEC, immunofluorescence, MLSMR starter and 10KST1 sets, primary screen (AID 487;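 active = visually confirmed hit in the image check and inhibition above 20%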;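 for inhibition: signal is fraction of cell area covered by stained E-selectin grains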;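 for nuclei count: 100% = median nuclei count of all wells on the same plate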); details: HUVEC TNFalpha-induced E-selectin immunofluorescence imaging, at 2 µM; inhibition: stronger effect = higher value; nuclei count: measured here: cell number, toxicity
[4] = biological target: Voltage-gated potassium channel subunit beta-2 (Rattus norvegicus) (UniProt P62483); test: inhibitors of rat Kvbeta2 reductase activity – biochemical, NADPH fluorescence, primary screen (AID 622;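 active = fluorescence slope higher than the sample average by over 3 SD, cut at about -0.22 in these data, passing the limit was not always enough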;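 note: slope of raw intensity against log time taken from 70 to 1610 s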); details: recombinant KvBeta, 4-cyanobenzaldehyde reduction, at 10 µM, stronger effect = higher value
Chain of Voltage-gated potassium channel subunit beta-2 (Rattus norvegicus) (P62483 whole entry, looked up): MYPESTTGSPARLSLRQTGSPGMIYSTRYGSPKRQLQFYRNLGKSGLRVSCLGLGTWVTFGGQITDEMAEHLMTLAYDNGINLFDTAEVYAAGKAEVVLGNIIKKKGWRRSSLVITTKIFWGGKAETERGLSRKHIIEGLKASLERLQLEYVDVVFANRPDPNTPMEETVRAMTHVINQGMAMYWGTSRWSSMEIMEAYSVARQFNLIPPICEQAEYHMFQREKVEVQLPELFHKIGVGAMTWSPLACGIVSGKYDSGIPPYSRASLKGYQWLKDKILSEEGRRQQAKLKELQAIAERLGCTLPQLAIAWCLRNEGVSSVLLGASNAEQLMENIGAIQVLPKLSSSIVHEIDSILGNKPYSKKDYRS

[5] = biological target: Voltage-gated potassium channel subunit beta-2 (Rattus norvegicus) (UniProt P62483); test: enhancers of rat Kvbeta2 NADPH turnover – biochemical, NADPH fluorescence, primary screen (AID 623;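 active = NADPH fluorescence slope more negative than the mean of all samples by about 3 SD, 99.7% confidence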;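 note: fluorescence intensity change per second fitted from 20 to 320 s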); details: Recombinant KvBeta, NADPH fluorescence decrease slope, 10 min; at 10 µM; stronger effect = lower value
[6] = biological target: Alpha-2C adrenergic receptor (Homo sapiens) (UniProt P18825); test: compounds altering alpha2C-coupled GIRK flux – cell-based, HEK293 alpha2C/GIRK1/2, thallium flux, primary screen (AID 624); details: thallium flux BTC fluorescence, at 10 µM, actives lie on both sides;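 note: slope of fluorescence ratio to pre-addition baseline per second over 15 to 24 s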
Chain of Alpha-2C adrenergic receptor (Homo sapiens) (P18825 whole entry, looked up): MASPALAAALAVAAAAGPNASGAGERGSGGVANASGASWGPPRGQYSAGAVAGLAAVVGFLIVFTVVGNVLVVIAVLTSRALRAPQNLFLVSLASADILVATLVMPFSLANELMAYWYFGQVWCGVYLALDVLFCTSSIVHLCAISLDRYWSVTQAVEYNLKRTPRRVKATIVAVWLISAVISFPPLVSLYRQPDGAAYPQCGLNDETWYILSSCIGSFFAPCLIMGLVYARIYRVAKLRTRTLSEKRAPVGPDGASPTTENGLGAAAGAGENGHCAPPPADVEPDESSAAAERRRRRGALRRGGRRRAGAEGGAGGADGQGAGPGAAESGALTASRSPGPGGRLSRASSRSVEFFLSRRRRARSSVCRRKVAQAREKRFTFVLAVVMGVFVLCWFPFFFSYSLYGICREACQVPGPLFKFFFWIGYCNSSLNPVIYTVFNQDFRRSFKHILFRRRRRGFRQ

[7] = blockers of RIG-like receptor reporter activation – cell-based, Sendai virus stimulus, luciferase, 10K MLSCN set, TLR/RLR signaling modifier project, primary screen (AID 602276;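 active = inhibition at or above 50% at 10 µM; inactive = inhibition below 50%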;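 note: firefly luciferase from ISG56 promoter only with Renilla not read in this screen; 0% = Sendai virus plus DMSO and 100% = medium plus DMSO without virus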); details: HEK293 RL24 IRF3 luciferase reporter, at 10 µM, stronger effect = higher value
[8] = TLR3 IRF3 reporter activation blockers – cell-based, poly I:C stimulus, luciferase, 10K MLSCN set, primary screen (AID 602277;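 active = inhibition of the reporter signal at or above 50%; inactive = inhibition below 50%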); details: HEK293-TLR3 RL24 IRF3 luciferase reporter, at 10 µM, stronger effect = higher value

Compound	cell count [1]	inhibition [1]	inhibition of aggregation [2]	nuclei count [2] [%]	inhibition [3]	nuclei count [3] [%]	fluorescence slope [4]	NADPH fluorescence slope [5]	slope [6]	inhibition [7]	inhibition [8]
Cc1ccc(NC(=O)CN(c2ccc3c(c2)OCO3)S(=O)(=O)c2c(C)n[nH]c2C)cc1	768	-12.5% (inactive)	-29.4% (inactive)	108	-39.7% (inactive)	101	-0.42 (inactive)	-5.2e-05 (inactive)	0.00614 (inactive)	6.09% (inactive)	17.9% (inactive)
CCOC(=O)c1cccc(NC2c3ccccc3C(=O)N2Cc2ccco2)c1 (stereo not drawn)	700	-2.3% (inactive)	10.2% (inactive)	117	-10.9% (inactive)	119	-0.554 (inactive)	-4.1e-05 (inactive)	0.00706 (inactive)	6.59% (inactive)	17.6% (inactive)
O=C(CSc1nnc(Cc2cccs2)n1Cc1ccco1)Nc1cccc(Cl)c1	677	-3.5% (inactive)	-13.8% (inactive)	108	-30.1% (inactive)	116	-0.397 (inactive)	1.1e-05 (inactive)	0.0045 (inactive)	13.6% (inactive)	31.6% (inactive)
Cc1nc2scc(-c3ccco3)c2c(=O)n1/N=C/N(C)C	453	-4.8% (inactive)	-22.8% (inactive)	86.6	-35.6% (inactive)	116	-0.342 (inactive)	-6.4e-05 (inactive)	0.00533 (inactive)	-2.39% (inactive)	3.07% (inactive)
CCCCn1c(=O)[nH]c(=O)c2c1nc(COc1ccc(C#N)cc1)n2CCC	337	3.4% (inactive)	-40.4% (inactive)	97.4	32.8% (inactive)	110	-0.538 (inactive)	6.8e-06 (inactive)	0.00653 (inactive)	10.1% (inactive)	30.2% (inactive)
CCN(Cc1cc2ccccc2[nH]c1=O)S(=O)(=O)c1ccccc1	642	7.5% (inactive)	9.9% (inactive)	104	38.9% (inactive)	104	-0.627 (inactive)	1.2e-05 (inactive)	0.00647 (inactive)	12.2% (inactive)	5.79% (inactive)
Cc1cc2nc(-c3ccco3)cc(C(F)(F)F)n2n1	903	3.5% (inactive)	-18.7% (inactive)	104	-56.6% (inactive)	121	-0.578 (inactive)	-1.8e-05 (inactive)	0.00736 (inactive)	10.1% (inactive)	18.3% (inactive)
Cc1nn(-c2ccccc2)c2sc(C(=O)N3CCOCC3)cc12	536	-4.4% (inactive)	-1.9% (inactive)	115	-11.9% (inactive)	118	-0.398 (inactive)	1.4e-05 (inactive)	0.00676 (inactive)	-21.4% (inactive)	-21.6% (inactive)
CN(C)C(=O)N1CCN(C(=O)c2ccco2)CC1	827	-15.9% (inactive)	17.6% (inactive)	99.6	-69.2% (inactive)	114	-0.601 (inactive)	5.7e-06 (inactive)	0.00702 (inactive)	-4.34% (inactive)	19.5% (inactive)
CC(=O)NC(C)c1nc2ccccc2n1C(C)C (stereo not drawn)	588	11.5% (inactive)	-2.2% (inactive)	98.7	-50.6% (inactive)	121	-0.551 (inactive)	-2.4e-05 (inactive)	0.00604 (inactive)	14.5% (inactive)	42.2% (inactive)
Cc1cc(C(=O)N2CCN(C/C=C/c3ccccc3)CC2)no1	242	8.7% (inactive)	-4.4% (inactive)	101	11.3% (inactive)	98.6	-0.465 (inactive)	1.9e-06 (inactive)	0.0056 (inactive)	13% (inactive)	25.3% (inactive)
CCN(CCCNS(=O)(=O)c1ccc2c(c1)oc(=O)n2C)c1cccc(C)c1	740	-0.6% (inactive)	-22.6% (inactive)	110	-21.3% (inactive)	102	-0.574 (inactive)	9.4e-07 (inactive)	0.00612 (inactive)	18.1% (inactive)	32.9% (inactive)
CCN1CCN(c2ncc(C(=O)N3CCN(c4ccccc4OC)CC3)c3ccccc23)CC1	315	-2.5% (inactive)	0.9% (inactive)	97.8	13.2% (inactive)	96.4	-0.466 (inactive)	-4.4e-05 (inactive)	0.00623 (inactive)	0.246% (inactive)	31.7% (inactive)
CCOC(=O)/C(C#N)=C(/C)c1ccc(OC)cc1	323	-9.6% (inactive)	-28.9% (inactive)	120	-50.1% (inactive)	120	-0.515 (inactive)	-4.3e-06 (inactive)	0.00405 (inactive)	5.07% (inactive)	-13.7% (inactive)
Cc1ccc(CCNC(=O)C2CCN(S(=O)(=O)c3c(C)nn(C)c3C)CC2)cc1	621	6.1% (inactive)	-21.9% (inactive)	105	-8.4% (inactive)	116	-0.618 (inactive)	-5.1e-06 (inactive)	0.00762 (inactive)	-5.1% (inactive)	6.19% (inactive)
COC(=O)C1=C(C)NC(C)=C(C(=O)OC)C1C1CC=CCC1 (stereo not drawn)	377	1.7% (inactive)	24.3% (inactive)	91.2	32.4% (inactive)	93.7	-0.456 (inactive)	8.7e-05 (inactive)	0.00547 (inactive)	8.91% (inactive)	22.8% (inactive)
CC(C)CC1NC(=O)N(CC(=O)N2CCN(S(=O)(=O)c3ccc(Cl)cc3)CC2)C1=O (stereo not drawn)	716	4% (inactive)	11.8% (inactive)	93	-35.6% (inactive)	76.3	-0.416 (inactive)	4.2e-06 (inactive)	0.00417 (inactive)	15.2% (inactive)	-5.28% (inactive)
CCOc1ccc(N(CC(=O)OC)S(=O)(=O)c2ccc(OC)c(OC)c2)cc1	444	6.3% (inactive)	-1.6% (inactive)	104	9.4% (inactive)	101	-0.455 (inactive)	6.6e-05 (inactive)	0.00363 (inactive)	-8.61% (inactive)	15.5% (inactive)
COc1cc2c(cc1NCc1ccccn1)oc1ccccc12	304	-1.5% (inactive)	20.3% (inactive)	66.4	-27.9% (inactive)	90.6	-0.365 (inactive)	-4.6e-05 (inactive)	0.00538 (inactive)	-24.8% (inactive)	-70.7% (inactive)
Cc1ccc(N=C2NC(=O)CS2)c(C)c1	607	7.4% (inactive)	22.3% (inactive)	95.2	59.4% (active)	76.3	-0.47 (inactive)	-2.8e-05 (inactive)	0.00603 (inactive)	2.6% (inactive)	21.7% (inactive)
Cc1ccc2nc(-c3ccc4c(c3)OCCO4)cc(C(=O)O)c2c1	337	-10.3% (inactive)	-4.5% (inactive)	111	30.4% (inactive)	89.9	-0.299 (inactive)	-4e-05 (inactive)	0.00454 (inactive)	-13.7% (inactive)	98.1% (active)
COc1ccc(CN(C(=O)CSc2nnc(-c3ccccc3F)o2)c2ccc(F)cc2)cc1	560	-14.3% (inactive)	15% (inactive)	85.2	-118% (inactive)	123	-0.421 (inactive)	-3.9e-05 (inactive)	0.0074 (inactive)	8.03% (inactive)	9.3% (inactive)
CCOC(=O)c1cccc(NC(=O)c2ccco2)c1	690	2.9% (inactive)	-3.3% (inactive)	100	38.8% (inactive)	97	-0.387 (inactive)	-6e-05 (inactive)	0.00541 (inactive)	-16.7% (inactive)	-83.6% (inactive)
CC(C)c1ccc(NC(=O)CCNS(=O)(=O)c2cccc3nonc23)cc1	669	-6.5% (inactive)	24.6% (inactive)	98	-55.8% (inactive)	106	-0.544 (inactive)	2.2e-05 (inactive)	0.00564 (inactive)	16.4% (inactive)	24.2% (inactive)
CCn1cc(C(=O)O)c(=O)c2cc(F)c(N3CCN(C(=O)Nc4ccccc4)CC3)cc21	676	-14% (inactive)	27.3% (inactive)	68.8	-42.9% (inactive)	101	-0.498 (inactive)	-8.3e-06 (inactive)	0.00493 (inactive)	8.6% (inactive)	10.7% (inactive)
COc1cc(OC)cc(OCC(O)Cn2cnc(-c3ccccc3)c2)c1 (stereo not drawn)	586	6% (inactive)	-5.4% (inactive)	92.1	11.1% (inactive)	94.7	-0.469 (inactive)	-4e-05 (inactive)	0.00517 (inactive)	17.6% (inactive)	31.3% (inactive)
COc1ccc2c(c1)OC(O)(C(F)F)CC2=O (stereo not drawn)	406	1.5% (inactive)	5.7% (inactive)	91.2	-205% (inactive)	96.2	-0.398 (inactive)	2.1e-05 (inactive)	0.00381 (inactive)	6.89% (inactive)	28.4% (inactive)
Cc1cccc(CC2CC(=O)N(c3ccccc3)C2=O)c1 (stereo not drawn)	203	-2.9% (inactive)	-15.1% (inactive)	84.5	11.6% (inactive)	102	-0.554 (inactive)	-2.2e-05 (inactive)	0.00674 (inactive)	-16.2% (inactive)	-11.2% (inactive)
